# Screening data: PubChem, National Center for Advancing Translational Sciences (NCATS)
# Rows were chosen to be rich in hits. Some 3.6% of all compounds tested hit in one or more screens of this group.
# D1 antag = Antagonist of Human D 1 Dopamine Receptor: qHTS; D(1A) dopamine receptor (Homo sapiens), P21728; HEK293 TREx D1 cells, calcium flux, dopamine EC80; active compounds read low; activity change, negative = inhibition, % at 10 µM; 3.2% of 360,000 active; AID 504652, 2011; in the data active = activity change below about -30%; note: % is set by controls: 0 for no effect and ±100 for the full control effect
# Target sequence (P21728 whole entry, looked up): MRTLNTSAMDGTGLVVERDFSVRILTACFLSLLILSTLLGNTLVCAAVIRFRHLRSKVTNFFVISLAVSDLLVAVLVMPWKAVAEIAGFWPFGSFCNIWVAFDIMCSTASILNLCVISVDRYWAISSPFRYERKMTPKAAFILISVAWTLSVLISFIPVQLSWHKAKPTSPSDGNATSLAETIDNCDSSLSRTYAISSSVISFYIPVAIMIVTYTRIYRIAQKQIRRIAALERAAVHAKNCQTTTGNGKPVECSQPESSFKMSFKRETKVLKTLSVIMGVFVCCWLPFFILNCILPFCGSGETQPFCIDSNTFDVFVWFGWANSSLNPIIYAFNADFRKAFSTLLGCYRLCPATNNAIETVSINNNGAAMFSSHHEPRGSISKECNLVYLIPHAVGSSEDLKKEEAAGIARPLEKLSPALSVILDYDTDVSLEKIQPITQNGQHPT
#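 Compound effects on dopamine-evoked calcium signalling were measured in tetracycline-induced HEK293 Trex D1 cells. Dopamine at EC80 followed a 180 s compound pre-read, and fluorescence was tracked kinetically for 180 s more.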
# D1 agonist = Allosteric Agonists of the Human D1 Dopamine Receptor: qHTS; activation, % at 2 µM; HEK293 T-REx D1 cells, calcium flux, agonist mode; 1% of 360,000 active; note: 0% is about no effect
#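 Inducible HEK293 T-REx D1 cells, force-coupled to calcium signalling, were plated at 4000 cells/well with tetracycline and held overnight at 30 C. After no-wash calcium dye loading, compound-evoked calcium rise over 180 s flagged agonists.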
# LDHA block = qHTS assay for inhibitors of human lactate dehydrogenase; L-lactate dehydrogenase A chain (Homo sapiens), P00338; purified LDHA, NADH/diaphorase-resazurin fluorescence; active compounds read low; activity change, % (values are at about 110 or 230 µM); 0.15% of 480,000 active; in the data active = activity change below about -30%;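 note: plate controls were DMSO wells for no effect and wells without enzyme for full effect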
#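 Resorufin fluorescence (ex540/em590), read at 0 and 20 min after diaphorase/resazurin addition, reports the NADH left after a 5 min room-temperature reaction of 2 nM human LDH5 with 0.06 mM NADH and 0.2 mM pyruvate.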
# TRHR ag = qHTS for Small Molecule Agonists and Allosteric Enhancers of Human TRH Receptor: Primary Screen for Agonists; Thyrotropin-releasing hormone receptor (Homo sapiens), P34981; TRHR cells, calcium flux fluo-8, FDSS agonist mode; activation, % at 2 µM; 0.18% of 360,000 active; AID 493084, 2011; note: 0% is about no effect
#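 Agonist-mode FDSS calcium read (Ex 480/Em 530, 1 s cycles) in 1536-well TRHR cells with fluo-8 dye, after 10-cycle baseline and 23 nL compound addition; TRH at EC20 (10 nM final) added afterwards for the enhancer phase.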
# TRHR PAM = qHTS for Small Molecule Agonists and Allosteric Enhancers of Human TRH Receptor: Primary Screen for Enhancers | AID 493056, 2011 | TRHR cells, fluo-8 calcium fluorescence, EC20 TRH enhancement | 0.66% of 360,000 active | enhancement, % at 2 µM | Thyrotropin-releasing hormone receptor (Homo sapiens), P34981; in the data active = enhancement above about 30%; note: 0% is about no effect
#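 TRHR-expressing cells loaded with fluo-8 calcium dye were read kinetically (ex 480/em 530) during compound addition, then stimulated with an EC20 of TRH (10 nM final). Enhancement of the Gq-mediated intracellular calcium response was scored.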
# D1 potentiator = Potentiators of Human D1 Dopamine Receptor: qHTS. HEK293 TREx D1 cells, calcium flux, dopamine EC20 potentiation. potentiation, % at 10 µM. 0.036% of 360,000 active; in the data active = potentiation above about 30%; note: 0% is about no effect
# * marks the source's active call; other numbers are inactive results; · = not tested or not shown; ! = not active in a repeat. Cut-off read from the data, not from the text of the source, unless noted: active = activation above about 30%; inactive = the rest.
SMILES,D1 antag,D1 agonist,LDHA block,TRHR ag,TRHR PAM,D1 potentiator
CCCCN1C(=O)C2(NNc3ccccc3O2)c2ccccc21 (stereo not given),·,74*,14,14,-15,-2
Cc1ccc(/C=N/n2c(-c3cccc(Cl)c3)n[nH]c2=S)o1,-35*,-1,-9,0,-4,-2
CCCCCc1cc(=O)oc2c(C(CCN3CCCC(C)C3)c3cc(OC)c(OC)c(OC)c3)c(OC)cc(OC)c12 (stereo not given),-47*,22,6,0,1,-10
O=[N+]([O-])c1cc(Cl)cc(/C=N/Nc2nc3ccccc3s2)c1O,-50*,-1,1,-1,-11,-8
C=CCc1cc(OC)ccc1OCC(O)CN1CCN(c2ccc(OC)cc2)CC1 (stereo not given),-7,6,2,0,6,-3
COC(=O)c1sc(N)c(C(=O)OC)c1COC(=O)CNS(=O)(=O)c1cccc(C#N)c1,-33*,1,-3,0,9,6
CCOC(=O)C1=C(CN(CC)Cc2ccccc2)NC(=O)NC1c1ccc(OC(C)C)cc1 (stereo not given),-45*,6,2,3,5,-3
Cc1ccc(NC(=O)CSCC(=O)N2CCN(C(=O)c3ccco3)CC2)cc1,-1,-1,-3,0,1,5
Cc1cccc(NC(=O)CCN2CC(C)OC(C)C2)c1 (stereo not given),6,0,2,0,35*,3
Cc1nnc2ccc(N3CCC(C(=O)O)CC3)nn12,·,·,-6,·,·,·
CC(Sc1nccn1C)C(=O)Nc1ccc(C(N)=O)cc1 (stereo not given),27,3,-3,0,31*,-5
Cc1nnc2n(c1=O)C(CS(=O)(=O)c1ccc3ccccc3c1)CS2 (stereo not given),-10,-1,-6,0,33*,1
Cc1c(Cl)cccc1NC(=O)c1cc(=O)[nH]c2ccc(S(=O)(=O)N3CCOCC3)cc12,·,·,-2,·,·,·
CCCOc1ccc(OCCn2cnc3c2c(=O)n(C)c(=O)n3C)cc1,·,·,0,·,·,·
Cc1cccc(C)c1NC(=O)CSc1ncnc2ccccc12,·,·,-1,·,·,·
O=C(N/N=C/c1ccccn1)c1cc(C2CC2)[nH]n1,-18,2,6,0,7,0
Cn1c(=O)c2c(-c3ccccc3Cl)n(Cc3ccc(Cl)cc3)cc2n(C)c1=O,-5,-1,-5,-1,8,3
CC(=O)c1c(C)oc2c1cc(NS(=O)(=O)c1ccc(Br)cc1)c1ccccc12,-32*,5,12,0,-7,2
C(=C\c1ccccc1)/C=N/Nc1nc(Nc2ccccc2)nc(N2CCCCC2)n1,·,·,-5,·,·,·
COc1ccc(/C=N/NC(=O)CNC(=O)/C=C/c2ccco2)cc1OC,15,1,0,-1,7,-3
CCOC(=O)c1c(C)[nH]c(C)c1S(=O)(=O)N1CCCC(C(=O)NCc2ccc(N(C)C)cc2)C1 (stereo not given),-31*,3,-6,0,-2,-4
COc1ccc(C(=O)NCc2ccccc2CN2CCCC2)cc1S(=O)(=O)N1CCOCC1,-57*,1,-4,0,4,-19
NC(=O)c1ccc(COC(=O)c2ccc(Cl)c(Cl)c2)cc1,·,·,-1,·,·,·
O=c1c(S(=O)(=O)c2ccccc2)cn(Cc2ccc(F)cc2)c2cc(N3CCCCC3)c(F)cc12,-44*,2,0,0,-3,-1
CCOc1ccc(S(=O)(=O)NCc2cccs2)cc1C(C)C,-12,4,0,1,-1,-1
SMILES,D1 antag,D1 agonist,LDHA block,TRHR ag,TRHR PAM,D1 potentiator
CC(Oc1cccc(Cl)c1)C(=O)Nc1nc(-c2ccccn2)cs1 (stereo not given),-35*,5,5,1,11,-6
Cc1[nH]c2ccccc2c1SCCNC(=O)c1ccc(F)cc1,-34*,0,-3,0,-5,-1
CCOc1ccc(-n2ccnc2SCC(=O)Nc2ccc3c(c2)OCO3)cc1,-11,1,-8,-1,-1,-4
COc1ccccc1N1CCN(CCCNC(=O)c2cnn(-c3cccc(Cl)c3)c2C2CCN(C(=O)OC(C)(C)C)CC2)CC1,-31*,10,5,1,12,-5
CC1=CC(C)(C)NC(=S)N1c1cc(C)cc(C)c1,-51*,-3,-4,0,0,3
CCCCCCCCCCCCc1ccc(NC(C)=O)cc1,·,·,1,·,·,·
